This is an account of results in PubChem BioAssay AID624093 (National Center for Advancing Translational Sciences (NCATS), 2012).

Results filed as inconclusive are left out. Active and inactive are the calls of the source. Calls follow the shape of the dose curve; as a rule, active = well fitted inhibition curve with a large enough effect; inconclusive = small, poorly fitted or top-dose-only effect; inactive = flat fitted curve, though single readings scatter.

In the experiment the target is Dual specificity tyrosine-phosphorylation-regulated kinase 1A (Homo sapiens) (UniProt Q13627). Kind of experiment: Confirmation Assay for Inhibitors of Dyrk1a (Kinase-Glo Assay): KU probe. As to conditions: Kinase-Glo ATP luminescence; series mostly up to 76.9 µM. An excerpt:
NIH Molecular Libraries Probe Production Centers Network [MLPCN] NIH Chemical Genomics Center [NCGC] MLSCN Grant: 1R03MH084827-01 PI Name: Tom Misteli NCGC Assay Overview: The CMGC group of protein kinases which includes CDK-like kinases (Clk) and Dyks are essential kinases found in all eukaryotes. Clks have been implicated to play a role in the regulation of alternative splicing; while Dyrks, in particular over expression of Dyrk1A, has been linked to diseases as Down syndrome (DS; OMIM 190685) and Alzheimer disease (AD; OMIM 104300). Among the members of the CMGC group, the Clks and the Dyrks are very closely related therefore to determine validity and selectivity of an active compound observed in the CLK4 qHTS screen (AID:1770), a bioluminescent counter-screen against Dyrk1A was developed. In addition, potent and selective compounds against Dyrk1A were identified to further assess the role of this enzyme in DS and AD. Dyrk1A (Invitrogen, cat # PV3785) was assayed using ATP and DYRKtide (AnaSpec, cat# 62698) as substrates. Promega Kinase-Glo (cat# V6712) technology was used to detect the residual ATP following kinetic reaction. The Kinase-Glo Plus contains Ultra-Glo [5] luciferase and D-luciferin which generates a bioluminescence signal from the remaining ATP. No enzyme and harmine (Sigma, cat # 286044-1G), a compound shown to inhibit Dyrks were used as a positive control; while DMSO treatment was used as a negative control.
NCGC Assay Protocol Summary: Two uL/well of substrate solution (8uM Dyrktide, 2uM ATP, 25mM Tris-HCl pH 7.5, 10mM MgCl2 , 0.5mM EGTA, 5mM cystein, 0.01% Triton X-100 final concentration) was dispensed into 1536-well assay plates (Greiner, solid white, medium-binding plates) with Aurora Discovery BioRAPTR Flying Reagent Dispenser (FRD, Beckton-Dickenson). Compound solution (23 nL) was transferred to the assay plate using Kalypsys pin tool equipped with a 1536-pin tool. One uL/well enzyme solution (5nM Dyrk1A, 25mM Tris-HCl pH7.5, 10mM MgCl2, 0.5mM EGTA, 5mM cystein, 0.01% Triton X-100 final concentration) was then added using FRD yielding a total kinase reaction volume of 3uL/well. After 2 hours of room temperature incubation, 3uL Kinase-Glo detection reagent was added for a final assay volume of 6uL/well. The plates were spun for 30 seconds (1000 rpm) and incubated at ambient temperature for 2 minutes followed by a luminescence read using Perkin Elmer ViewLux plate reader at 3 seconds exposure time and 2x binning.
On the technique in general: In Kinase-Glo more light means more ATP remaining.
As to `CN(CC1CCCCO1)c1ncnc2ccc(-c3ccc4c(c3)OCO4)cc12` (stereo not given), the Potency was 207 nM (active).

Take `O=C(Nc1ccnc(-c2ccc3c(c2)OCO3)n1)c1ccncn1`: the Potency result was “inactive”.

For `c1cncc(CNc2ncncc2-c2ccc3c(c2)OCO3)c1`, the Potency was 26000 nM (active).

As for `Cc1c(-c2ccnc(NCc3ccc(Cl)cc3)n2)sc(=O)n1C`, the Potency was 164 nM (active).

As for `Brc1cc(Br)cc(CNc2ccnc(-c3ccc4c(c3)OCO4)n2)c1`, the Potency entry is “inactive”.

For the compound `Cc1ccc(CNc2ccnc(-c3ccc4c(c3)OCO4)n2)cc1`, the Potency result is “inactive”.

Consider `Clc1ccc(CNc2ccnc(-c3ccc4c(c3)OCO4)n2)cc1Cl`, for which the Potency entry is “inactive”.

Take `Cc1ccc(CNc2ccnc(-c3c(C)noc3C)n2)cc1`: the Potency result was “inactive”.

Turning to `c1nc(NCC2CC2)c2cc(-c3ccc4c(c3)OCO4)ccc2n1`, the Potency was 41.2 nM (active).

For `O=c1cnc2cnc(Nc3ccccc3)nc2n1CCc1ccccc1`, the Potency is 292 nM (active).

Consider `FC(F)(F)c1cc(Br)cc(Nc2nccc(-c3ccc4c(c3)OCO4)n2)c1`, for which the Potency is 519 nM (active).

Take `c1nc(NCCC2CCCO2)c2cc(-c3ccc4c(c3)OCO4)ccc2n1` (stereo not given): the Potency was 164 nM (active).

For `Clc1ccc(Nc2nccc(-c3ccc4c(c3)OCO4)n2)cc1`, the Potency was 519 nM (active).

`CCCNc1ncnc2ccc(-c3ccc4c(c3)OCO4)cc12`: the Potency is 116 nM (active).

As for `c1cncc(CNc2ccnc(-c3cccc4ccccc34)n2)c1`, the Potency is 41200 nM (active).

On to `c1coc(-c2ccnc(-c3ccc4c(c3)OCO4)n2)c1`, for which the Potency was 20700 nM (active).

Regarding `FC(F)(F)c1cccc(Nc2nccc(-c3ccc4c(c3)OCO4)n2)c1`, the Potency is 65.4 nM (active).

Turning to `N#Cc1cccc(-c2ncccn2)c1`, the Potency result was “inactive”.

`c1ccc(CNc2ccnc(-c3ccc4c(c3)OCO4)n2)cc1`: the Potency was 26000 nM (active).

Turning to `Clc1ccc(CNc2nccc(-c3ccc4cn[nH]c4c3)n2)cc1Cl`, the Potency was 412 nM (active).

Take `c1cnc(-c2ccc3c(c2)OCO3)nc1`: the Potency result was “inactive”.

On to `c1nc(NCC2CCCCC2)c2cc(-c3ccc4c(c3)OCO4)ccc2n1`, for which the Potency was 116 nM (active).

For `c1cncc(CNc2nccc(-c3ccc4cn[nH]c4c3)n2)c1`, the Potency was 207 nM (active).

In the case of `c1cc(-c2ccoc2)nc(-c2ccoc2)n1`, the Potency was 20700 nM (active).

Take `O=C(O)c1ccc(-c2ccc3ncnc(N4CCOCC4)c3c2)o1`: the Potency was 26000 nM (active).

Take `COc1ccc(CNc2ccnc(-c3ccc(N(C)C)cc3)n2)cc1`: the Potency entry is “inactive”.

With `COc1ccc(-c2nccc(NCc3ccccc3)n2)cc1`, the Potency entry is “inactive”.

With `CC(C)(C)CNc1ncnc2ccc(-c3ccc(C(=O)O)o3)cc12`, the Potency was 2320 nM (active).

Regarding `Brc1ccc(CNc2nccc(-c3ccc4c(c3)OCO4)n2)cc1Br`, the Potency is 823 nM (active).

In the case of `CCCN(C)c1ncnc2ccc(-c3ccc4c(c3)OCO4)cc12`, the Potency is 260 nM (active).

Turning to `Cc1csc(CNc2ncnc3ccc(-c4ccc(C(=O)O)o4)cc23)n1`, the Potency was 23200 nM (active).

For the compound `Clc1cc(Cl)cc(CNc2ncncc2-c2ccc3c(c2)OCO3)c1`, the Potency was 2600 nM (active).

As for `c1cncc(CNc2ccnc(-c3ccc4ccccc4c3)n2)c1`, the Potency was 14600 nM (active).

For the compound `c1cncc(CNc2cc(-c3ccc4c(c3)OCO4)ncn2)c1`, the Potency is 16400 nM (active).

Turning to `COc1ccc(-c2ncccn2)cc1`, the Potency result was “inactive”.

As to `COc1cccc(-c2ccnc(NCc3ccc(Cl)c(Cl)c3)n2)c1`, the Potency is 5820 nM (active).

Take `CCNC(=O)c1ccc(-c2ccc3ncnc(NCC4CCCO4)c3c2)o1` (stereo not given): the Potency is 2600 nM (active).

In the case of `Clc1cc(Cl)cc(CNc2ccnc(-c3ccc4c(c3)OCO4)n2)c1`, the Potency entry was “inactive”.

On to `CN(CC1CCCCC1)c1ncnc2ccc(-c3ccc4c(c3)OCO4)cc12`, for which the Potency is 1160 nM (active).

Turning to `Clc1ccc(CNc2ccnc(-c3ccc4c(c3)OCO4)n2)cc1`, the Potency result was “inactive”.
